Assay outcomes: PubChem, National Center for Advancing Translational Sciences (NCATS)
SNCA expr inhib: reduces expression of the alpha-synuclein gene | HEK-293 SNCA-luciferase knock-in, luminescence, 24 h | Potency, µM (highest dose often 57.2 µM), usual class: inhibitors | actives 0.17% (n = 140,000); note: nearly all actives have a fitted effect of over 45% in size
KDM5B inhibitor: KDM5B demethylase inhibition; Q9UGL1; actives 2.6% (n = 220,000); KDM5B demethylase, FDH-coupled NADH fluorescence (FDH is formaldehyde dehydrogenase); Potency, µM (series often up to 57.7 µM), most hits filed as inhibitors; AID 1347165; note: nearly all actives have a fitted effect of over 70% in size
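Here, H3K4me3 peptide (12.5 µM in substrate mix) is demethylated by KDM5BΔAP, 200 nM final, after 10 min compound exposure. Formaldehyde product is coupled through FDH (0.25 U/mL in mix) to NADH fluorescence; 30-min ΔRFU feeds dose-response curves.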
IP6K1 inh: IP6K1 kinase inhibition; Q92551; IP6K1 kinase, ADP-Glo luminescence, 2 h; active compounds read low; activity change, % (series mostly up to about 58 µM); actives 0.81% (n = 140,000); AID 1645851; in the data active = activity change below about -25%
Target sequence (Q92551 whole entry, looked up): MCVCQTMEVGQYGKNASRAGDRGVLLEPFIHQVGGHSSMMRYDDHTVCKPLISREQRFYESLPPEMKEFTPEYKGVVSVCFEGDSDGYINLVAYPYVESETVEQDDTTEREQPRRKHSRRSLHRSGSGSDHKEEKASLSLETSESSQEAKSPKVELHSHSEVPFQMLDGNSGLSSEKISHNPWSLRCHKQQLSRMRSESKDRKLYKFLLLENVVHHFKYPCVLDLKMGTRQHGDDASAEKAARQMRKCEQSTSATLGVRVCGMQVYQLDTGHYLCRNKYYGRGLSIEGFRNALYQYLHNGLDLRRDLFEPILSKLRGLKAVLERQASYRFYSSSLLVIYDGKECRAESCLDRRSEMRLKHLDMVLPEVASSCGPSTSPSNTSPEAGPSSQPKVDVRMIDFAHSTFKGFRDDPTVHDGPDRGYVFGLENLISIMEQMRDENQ
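ADP-Glo luminescence measures ADP made by human IP6K1 during a 2 h RT reaction with ATP/IP6 (mix at 1.3 mM/130 uM); top library doses 57.5 and 19.1 uM final.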
HEK293 viab: reduces viability of HEK-293 SNCA reporter cells. actives 0.12% (n = 150,000). Potency, µM (doses to about 57.1 µM), usual class: cytotoxic. HEK-293-SNCA-luc viability, GF-AFC fluorescence, 24 h; note: nearly all actives have a fitted effect of over 30% in size
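HEK-293-SNCA-luc cells (1500/well) plated 24 h, then exposed 24 h to a dilution series; GF-AFC added 30 min at 37C, fluorescence 405/540 nm; normalised to medium-only and DMSO wells, Hill fit.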
Hits are given with their value; . = inactive; ? = inconclusive; / = no result shown; [ ] = another dose, or the depositor's remark. This is a sample that favours compounds with a hit; in the whole collection about 2.8% have one here. Unless noted, calls come from the whole dose curve; as a rule, active = well fitted curve in the direction sought with a large enough effect; inconclusive = small, poorly fitted or top-dose-only effect, or another doubt; inactive = no such curve, though single readings can be large; an effect the other way counts as inactive or inconclusive.

SMILES | SNCA expr inhib | KDM5B inhibitor | IP6K1 inh | HEK293 viab
Cc1noc(C)c1[S+](=O)([O-])N1CCC2(CC1)CC(c1cccc(C(F)(F)F)c1)=NO2 | / | / | . | /
COc1cccc(CN2CCCC3(COc4ccccc4C(=O)N3)C2)c1 (stereo not drawn) | . | 35.5µM | . | .
O=C(NCC1CC1)c1noc(-c2ccc[nH]c2=O)n1 | . | . | . | .
Cc1ccc(C(=O)/C=C/c2cccc(/C=C/C(=O)c3ccc(C)o3)c2)o1 | / | . | / | /
Cc1ccc(-c2ccc3nnc(CNC(=O)c4cccn4C)n3n2)cc1C | ? | . | . | .
O=C(NCCc1ccccn1)c1cccnc1OC1CCNCC1 | . | 28.2µM | . | .
Cc1cc(C)n(CC(=O)N[C@@H]2CN(Cc3ccccc3)C[C@H]2CN(C)C)c(=O)n1 | . | 8.91µM | . | .
Cc1noc(C)c1-c1cc2cc(CN(C)C)oc2c(NCCOc2ccccc2)n1 | . | ? | . | ?
CCc1ccc(Nc2ncnc3c2cnn3-c2cccc(C)c2)cc1 | / | . | / | /
Cn1c(=O)c2ccnn2c2ccc(C(=O)NCCN3CCC(N4CCCCC4)CC3)cc21 | . | 28µM | . | .
O=C(Nc1ccc2oc(-c3ccccc3)nc2c1)C1CCN(c2cnn(Cc3ccccc3)c(=O)c2)C1 (stereo not drawn) | . | 18µM | . | .
COCCNC(=O)c1cc(-c2ccccc2F)cc2c1OCCN2Cc1cccnc1 | . | 32µM | . | ?
CSc1ccccc1C(=O)Nc1ccccc1-c1ccccc1 | / | . | / | /
CC(C(=O)NCc1nnc2ccc(-c3ccccc3)nn12)c1ccccc1 (stereo not drawn) | . | 28µM | . | .
Fc1ccc(Cc2nc3nccc(-c4ccccc4)n3n2)cc1 | . | 28µM | . | .
Cc1nc(CN2C(=O)COc3ccc(S(=O)(=O)NCc4ccccc4)cc32)no1 | / | . | / | /
O=C(NCC1CNCCOC1)c1ccc2nc(-c3ccc(F)cc3)cn2c1 (stereo not drawn) | . | 28.2µM | . | .
CC(OC(=O)C12CC3CC(CC(C3)C1)C2)C(N)=O (stereo not drawn) | / | . | / | /
CCC(=O)N1CC(C(=O)Nc2ccccn2)C2(CCOCC2)C1 (stereo not drawn) | . | . | . | .
CCc1noc(-c2cccn3c(CNC(=O)Cc4ccc(Cl)cc4)nnc23)n1 | . | 25µM | . | .
CCc1noc(-c2ccn3c(CNC(=O)Cc4ccc(C)cc4)nnc3c2)n1 | . | 28.2µM | . | .
Cc1cc(C)nc(N2CCN(C(=O)C3CCN(CC(N)=O)CC3)CC2)n1 | ? | 28.2µM | . | .
COc1ccccc1-c1cc2c(nc1OC)nc(CC1CC1)n2C | . | 40µM | . | .
Cc1ccnn1CCC(=O)Nc1nn(C)c2cccc(N3CCOCC3)c12 | . | 28.2µM | . | .
Cc1cn2nc(C(=O)Nc3ccc4c(c3)OCCO4)cc2c(N(C)Cc2ccccc2)n1 | . | 28.2µM | . | .
SMILES | SNCA expr inhib | KDM5B inhibitor | IP6K1 inh | HEK293 viab
CC1CCC(=C(C#N)C(=O)NC2CC2)CC1 (stereo not drawn) | / | . | / | /
CC(CCc1ccccc1)NC(=O)c1ccc2nccn2c1 (stereo not drawn) | . | 35.5µM | . | .
COCCn1c(COc2ccccc2-c2ccccc2)n[nH]c1=S | / | . | / | /
C=C(Cl)CN1CCC(C(=O)NCCc2ccccc2F)CC1 | / | . | / | /
COc1ccc(-c2nc(C(=O)NCc3cccnc3)n3ccccc23)cc1 | . | 28µM | . | .
C[S+](=O)([O-])CCn1ncc2cc(OCc3cccc(-c4ccccc4F)c3)ccc21 | . | ? | . | .
COCCN1C(=O)c2ccccc2C(C(=O)Nc2ccccc2)C12CCCC2 (stereo not drawn) | / | . | / | /
COc1cccc(-c2ccc(CN3CCCC3C(=O)NCc3ccc(C(F)(F)F)cc3)cc2)c1 (stereo not drawn) | ? | / | . | .
CC(=O)Nc1ccc(CN2CCC3(CC2)CC(=O)c2ccccc2O3)cc1 | . | 22.4µM | . | .
O=C1Nc2ccc(-c3ccc4c(c3)OCO4)cc2C(=O)N2CCN(C(=O)COc3ccccc3)C[C@H]12 | . | 28µM | . | .
Cc1ccc(-n2nc(-c3c(C)nc4scc(CC(=O)N5CCCC5)n4c3=O)cc2C)cc1 | . | ? | . | .
COCCn1c(=O)c2c(n1Cc1ccccc1)CN(Cc1cccnc1OC)CC2 | . | 35.5µM | . | .
CC(=O)Nc1cccc(-c2cnc3n[nH]c(-c4ccc(F)cc4C)c3n2)c1 | ? | 35µM | . | .
COCCn1cnc2ccc(-c3ccccc3)nc2c1=O | . | 35.5µM | . | .
CCN1CCN(C(=O)Cn2c(C)ccc(NC(=O)Nc3ccc(C)cc3)c2=O)CC1 | . | ? | . | .
Cc1nc(Cc2nn3c(-c4ccccc4)nnc3s2)cs1 | / | . | / | /
Cc1ccccc1C(=O)Oc1ccc2c(=O)c(-c3ccccc3)coc2c1 | / | . | / | /
Cn1ccc2c(C(=O)NCCC(N)=O)nc(-c3ccccc3)cc21 | . | 32µM | . | .
Cc1cn2nc(C(=O)Nc3ccccc3C)cc2c(N2CCSCC2)n1 | . | 35µM | . | ?
CN(C)c1ccc(-c2nnc([C@H]3CCN(Cc4ccccc4)C3)o2)cc1 | . | ? | . | .
COc1ccc(Cl)cc1-c1ccc2c(c1)C(=O)N1CCN(C(=O)CO)C[C@@H]1C(=O)N2 | ? | 35µM | . | .
Cc1n[nH]c(=O)c2c(NC(=O)CSc3nnc(C)n3Cc3ccccc3)oc(C)c12 | / | . | / | /
CC(=O)N1CCC(N2CC[C@@H](CO)N(C)c3nc(C)ccc3C2)CC1 | . | 32µM | . | .
O=C1NC2(CCCN(Cc3ccc(F)cc3)C2)COc2ccccc21 (stereo not drawn) | . | 25.1µM | . | .
COc1cccc(CN2Cc3nc(N(C)c4ccccc4)ccc3OCC2=O)c1 | . | 32µM | . | .
SMILES | SNCA expr inhib | KDM5B inhibitor | IP6K1 inh | HEK293 viab
Cc1ccc(OCC(=O)N2CCN(c3cc(=O)n4nc(-c5ccccc5)sc4n3)CC2)c(C)c1 | / | . | / | /
CC(C)(C)c1nc(C(=O)NCc2cccnc2)n2ccncc12 | . | 100µM | . | .
COc1ccc2c(c1)CCN=C2C[C@H]1CN(C(=O)c2cccc(F)c2)CC[C@H]1CC(=O)O | . | ? | . | .
CCN(C(=O)C1CCC(CNS(=O)(=O)c2cccc3nsnc23)CC1)c1ccc(C)c(C)c1 (stereo not drawn) | . | . | . | .
COc1ccc(OC)c(CN2CCNc3cnc(Nc4cccnc4)cc3C2)c1 | . | 25µM | . | .
Cc1ccc(OCC(=O)N2CCC(NC(=O)c3ccccc3)CC2)c(C)c1 | / | . | / | /
COc1ccc2c(c1)CCCN2C1CNC1 | . | 126µM | . | .
CC(=O)NC(C)c1cccc([N+](=O)[O-])c1 (stereo not drawn) | / | . | / | /
O=C(/C=C/c1ccc(-c2ccc(Cl)c(Cl)c2)o1)c1ccc(Br)cc1 | / | . | / | /
Cc1ccc(-c2nnc3ccc(C)cc3c2C(=O)O)cc1 | / | . | / | /
CN(C(=O)c1ccc2nc(-c3ccc(F)cc3)cn2c1)C1CCOCC1 | . | 22.4µM | . | .
NC(=O)c1cccc(-c2cc(-c3cccnc3)c3cncn3c2)c1 | . | ? | . | .
COCCOC(=O)/C(C#N)=C\c1ccc(Cl)c(Cl)c1 | / | . | / | /
